Results on 74 compounds are retold here after PubChem BioAssay AID1030 (National Center for Advancing Translational Sciences (NCATS), 2008).

Screen size: about 220,000 compounds; about 16,000 (7.3%) were called active. Inconclusive results (about 25%) are left out. For the sample, actives were picked, then their nearest neighbours and some compounds at random. Unmarked numbers belong to inactive results. The call rests on the fitted dose curve; in most records, active means well fitted inhibition curve with a large enough effect (not every such curve was filed as active); inconclusive means small, poorly fitted or top-dose-only effect, or another doubt; inactive means no such curve, though single readings can be large or run the other way.
Potency means the concentration at half of the fitted maximal effect.

For this assay, the target named is Aldehyde dehydrogenase 1A1 (Homo sapiens) (UniProt P00352). Description: qHTS Assay for Inhibitors of Aldehyde Dehydrogenase 1 (ALDH1A1).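 On activity, negative = inhibition: plate controls were no enzyme wells and a reference inhibitor.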 The note with it: Purified ALDH1A1, NADH fluorescence, propionaldehyde substrate; series mostly up to 75.3 µM; activity, negative = inhibition: at the top concentration. Background: Quantitative high-throughput screening tests each substance at several concentrations.
Sequence of Aldehyde dehydrogenase 1A1 (Homo sapiens) (P00352 whole entry, looked up): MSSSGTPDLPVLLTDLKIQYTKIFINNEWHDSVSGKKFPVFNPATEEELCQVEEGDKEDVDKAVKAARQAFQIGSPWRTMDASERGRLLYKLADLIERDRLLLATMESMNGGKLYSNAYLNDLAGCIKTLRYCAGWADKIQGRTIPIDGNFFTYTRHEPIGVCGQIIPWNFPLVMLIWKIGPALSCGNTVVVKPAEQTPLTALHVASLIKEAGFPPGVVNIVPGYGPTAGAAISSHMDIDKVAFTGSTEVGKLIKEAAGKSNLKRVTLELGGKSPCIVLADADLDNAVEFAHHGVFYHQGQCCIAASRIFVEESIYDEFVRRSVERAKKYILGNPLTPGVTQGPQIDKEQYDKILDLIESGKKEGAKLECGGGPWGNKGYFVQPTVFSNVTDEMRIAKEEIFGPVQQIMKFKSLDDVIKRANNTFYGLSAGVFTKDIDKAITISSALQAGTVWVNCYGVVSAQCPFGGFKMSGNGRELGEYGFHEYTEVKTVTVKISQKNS
Take `CCOC(=O)CSc1nnc(CNC(=O)c2cccs2)n1-c1ccccc1`: the “activity, negative = inhibition” value is -0.494%.

As for `NC1=C([N+](=O)[O-])C(c2ccccc2)C2=C(CCCC2=O)O1` (centres undefined), the “activity, negative = inhibition” value is -2.58%. On to `COc1ccc(S(=O)(=O)NC(C)C(=O)Nc2cccc([N+](=O)[O-])c2)cc1` (centres undefined), for which the “activity, negative = inhibition” value was 0.552%. Take `O=C(CCn1c(SCC(=O)c2ccccc2)nc2ccccc2c1=O)NCc1ccc(F)cc1`: the “activity, negative = inhibition” value is 11.8%. Same read-out and setting: then `CC1CC(C)CN(S(=O)(=O)c2ccc(C(=O)NN3CCOCC3)cc2)C1` (centres undefined), with -5.98%. As for `Cc1nn(CCOc2ccccc2)c(=O)n1-c1ccccc1F`, the “activity, negative = inhibition” value is -4.02%.

As for `C[N+]1(CC(O)COc2ccccc2)CCN(C(=O)c2ccc([N+](=O)[O-])cc2)CC1` (centres undefined), the “activity, negative = inhibition” value was 9.82%. Regarding `CC1(C)C(c2cccs2)=[N+]([O-])C2(CCCCC2=O)N1O` (centres undefined), the Potency is 22.4 µM (active). Regarding `Cc1ccc(NC(=O)N2CCC(c3nc4c(nnn4Cc4c(F)cccc4Cl)c(=O)[nH]3)CC2)cc1`, the Potency is 15.8 µM (active). Regarding `CCOC(=O)C1C/C(=C\C(C)=O)c2cccc(C(F)(F)F)c2O1` (centres undefined), the “activity, negative = inhibition” value is -5.96%. Same read-out and setting: the figure for `O=C(c1ccccc1)c1ccc(OC(=O)N2CCCC2)cc1` is -4.99%; for `CC(=O)N(CCCN(C)C)c1nc2ccc(C)cc2s1` it is 9.7%. Consider `Cc1cccc(C(=O)NCC(=O)OCC(=O)N2CC3(C)CC2CC(C)(C)C3)c1` (centres undefined), for which the “activity, negative = inhibition” value was 3.13%. The same measure, in the same setting: then `CC(C)(C)c1ccc(/C=C/C(=O)NC2CCS(=O)(=O)C2)cc1` (centres undefined), with -11.6%.

For the compound `CC(O)C(NS(=O)(=O)c1ccc(Cl)cc1)C(=O)OCc1cc([N+](=O)[O-])cc2c1OCOC2` (centres undefined), the “activity, negative = inhibition” value was 1.81%. Same read-out and setting: then `S=c1[nH]nc(-c2ccc(Cl)cc2)n1CC1CCCO1` (centres undefined), with -4.07%.

For `Cc1ccc(C(c2nnnn2C(C)(C)C)N2CCc3ccccc3C2)cc1` (centres undefined), the “activity, negative = inhibition” value is 5.23%. Still for that read-out and setting: the figure for `O=C(NCC(=O)N(CC1CCCO1)C(C(=O)NC1CCCCC1)c1ccccc1)c1ccco1` (centres undefined) is -5.06%. On the same count and under the same terms, the figure for `O=C(Cc1cccc2ccccc12)NCCC1=CCCCC1` is -7.28%.

Take `O=[N+]([O-])c1cc(S(=O)(=O)Nc2cccc(Cl)c2)ccc1N=Nc1c(O)[nH]c2ccccc12`: the “activity, negative = inhibition” value is 7.9%.

Consider `CCC(=O)Nc1ccc(C(=O)N2CCN(C(=O)c3ccco3)CC2)cc1`, for which the “activity, negative = inhibition” value is -11.7%. Still for that read-out and setting: then `O=C1N/C(=C/c2cccs2)C(=O)N1Cc1ccc(F)cc1`, with 12.7%.

Consider `COC(=O)C/C=C/[C@@H](C)[C@H](NC(=O)OCC(Cl)(Cl)Cl)c1ccccc1`, for which the “activity, negative = inhibition” value is 8.6%. With `O=C(Oc1ccccc1C(=S)N1CCCCC1)c1cc([N+](=O)[O-])cc([N+](=O)[O-])c1`, the Potency was 8.91 µM (active).

As to `CCCCn1c(N)c(N2CCOCC2)c(=O)n(CC(=O)NCCc2ccccc2)c1=O`, the “activity, negative = inhibition” value is 8.85%.

For `COc1ccccc1/C=C/C=N/n1c(-c2ccc(Cl)cc2Cl)n[nH]c1=S`, the Potency was 20 µM (active).

As for `CCOC(=O)c1ccc(CS(=O)c2ccc(Cl)cc2)o1` (centres undefined), the Potency was 2.82 µM (active).

On to `CCc1ccc2ncc(C(=O)c3ccccc3)c(N3CCOCC3)c2c1`, for which the Potency was 4.47 µM (active). With `COc1ccc(N2CCN(Cc3nnc(-c4ccccc4)o3)CC2)cc1`, the “activity, negative = inhibition” value was 2.42%.

Regarding `C=CCn1c(CC(=O)Nc2cccc(OC)c2)nnc1SCC(=O)NC1CCCCC1`, the “activity, negative = inhibition” value was -4.3%. In the case of `NC(=O)COC(=O)c1cc(S(=O)(=O)N2CCN(c3ccccc3)CC2)ccc1Cl`, the “activity, negative = inhibition” value was 2.01%. Still for that read-out and setting: then `O=C(COc1ccc([N+](=O)[O-])cc1Cl)Nn1cnnc1`, with -6.39%. Consider `Cn1c(CC2Sc3ccccc3NC2=O)nnc1SCC(=O)c1ccc(Cl)cc1` (centres undefined), for which the Potency was 3.98 µM (active). Consider `Cc1cc(C(=O)CCl)c(C)n1CC1COc2ccccc2O1` (centres undefined), for which the Potency is 0.251 µM (active). In the case of `C=CCC(C(=O)c1ccccc1)[N+](C)(C)CC=C` (centres undefined), the “activity, negative = inhibition” value was 5.4%. For `Cc1ccccc1C(=O)N1CCC(C(=O)Nc2ccc(S(=O)(=O)N(C)C(C)C)cc2)CC1`, the Potency was 12.6 µM (active). For `Cc1nnc(SCC(=O)N2CCOCC2)[nH]c1=O`, the “activity, negative = inhibition” value is -0.185%. Consider `CCCCNCc1ccc(SC)cc1`, for which the “activity, negative = inhibition” value was -1.19%. Consider `COc1ccc2cc(-c3[nH]ncc3CNCCn3nc(C)cc3C)ccc2c1`, for which the “activity, negative = inhibition” value is 13.3%. Turning to `COc1cccc(NCCC(=O)c2cccc([N+](=O)[O-])c2)c1`, the Potency is 0.224 µM (active). Take `COc1ccc(CCn2c(NCCCN3CCOCC3)nc3c2c(=O)[nH]c(=O)n3C)cc1`: the “activity, negative = inhibition” value was 3.52%. Same read-out and setting: the figure for `COc1cccc(CNC(=O)CCN2C(=S)NC(C)(C)CC2C)c1` (centres undefined) is -4.03%; for `CCc1c(-c2ccccc2)nc(N)c(C#N)c1-c1cccs1` it is -1.42%. For the compound `Cc1cc(/C=N/NC(N)=O)c(C)n1C1CCCCC1`, the “activity, negative = inhibition” value is -3.75%. Regarding `Cc1cccc(NC(=O)c2sc3nc4c(c(-c5ccco5)c3c2N)CCC4)c1`, the Potency is 12.6 µM (active). In the case of `CCO[C@@H]1OC(C(=O)NCc2nc3ccccc3[nH]2)=C[C@H](C2CCCCC2)[C@H]1CCCO`, the “activity, negative = inhibition” value is -1.33%. Turning to `CSc1nnc2c(n1)OC(c1ccsc1)N(C(C)=O)c1ccccc1-2` (centres undefined), the “activity, negative = inhibition” value is -2.64%. Same read-out and setting: then `Cc1ccc2c(c1)C(O)(CC(=O)c1cccc(-n3cccc3)c1)C(=O)N2` (centres undefined), with 3.09%.

`CCc1ccc(NC(=O)CSc2nc3ccccc3c(=O)n2CCN2CCOCC2)cc1`: the “activity, negative = inhibition” value is -6.19%. The same measure, in the same setting: the figure for `CC(OC(=O)c1ccc2ccccc2n1)C(=O)c1ccccc1` (centres undefined) is -2.56%.

With `C#CCOCCOCCOCCNc1nc(N2CCN(C(=O)[C@H](CCC(=O)O)n3cc(C(N)CO)nn3)CC2)nc(N2CCN(C(=O)[C@H](Cc3ccc(O)cc3)n3cc(C(N)[C@H](C)CC)nn3)CC2)n1` (some centres undefined), the “activity, negative = inhibition” value was -1.39%. Still for that read-out and setting: then `O=C(NCCc1ccccn1)c1cccnc1Oc1ccc(Cl)cc1`, with 9.99%; and `O=C(/C=C/c1ccccc1)c1ccoc1`, with 2.74%. On the same count and under the same terms, then `C/C(N)=C(/C#N)C(=O)COC(=O)CNS(=O)(=O)c1ccc(C)cc1`, with -5.03%; and `O=S(=O)(Nc1ncccn1)c1ccc(NS(=O)(=O)c2cccc(Cl)c2Cl)cc1`, with -1.37%; and `COc1ccc(-n2nnnc2SCc2nc(N)nc(N3CCOCC3)n2)cc1`, with 17.4%. In the case of `Clc1ccc2nc(CSc3ccccc3)cn2c1`, the “activity, negative = inhibition” value was -13.2%. For the compound `Cn1cnc([N+](=O)[O-])c1Sc1n[nH]c(N)n1`, the “activity, negative = inhibition” value is 0.133%.

As for `CCO[C@H]1OC(C(=O)N2CCCCCCC2)=C[C@@H](c2ccc(C(F)(F)F)cc2)[C@@H]1CCCO`, the “activity, negative = inhibition” value is 2.63%. Turning to `CCC1CCCCN1S(=O)(=O)Cc1ccccc1Cl` (centres undefined), the “activity, negative = inhibition” value is -1.74%. Consider `O=C(CC(NC(=O)c1ccccc1)c1ccccc1)Nc1ccc(F)c(F)c1` (centres undefined), for which the “activity, negative = inhibition” value was 3.66%.

For the compound `CC(C)[C@@H]1NC(=O)[C@H](Cc2ccccc2)NC(=O)[C@@H](CC(=O)O)NC(=O)CNC(=O)[C@H](CCCNC(=N)N)NC1=O`, the “activity, negative = inhibition” value is 7.85%.

For the compound `FC(F)Oc1ccc(NC(=S)NCc2ccco2)cc1Cl`, the Potency was 14.1 µM (active). As to `CCOC(=O)Cn1c(=O)oc2cc(S(=O)(=O)N(C)Cc3ccco3)ccc21`, the Potency is 15 µM (active). In the case of `CC(C)C1N=C2c3ccccc3N=C(SCC(=O)c3ccc(O)c(O)c3)N2C1=O` (centres undefined), the Potency is 0.631 µM (active). For `O=C1C(c2[nH]c3ccccc3c2O)=Nc2ccccc21`, the Potency is 15.8 µM (active). In the case of `O=C(/C=C/c1ccc(Cl)cc1)Nc1ccc(S(=O)(=O)Nc2ncccn2)cc1`, the “activity, negative = inhibition” value was 1.56%. Still for that read-out and setting: the figure for `O=C(CSc1nnc(C2CC2)n1Cc1ccccc1)Nc1cccnc1Cl` is 6.58%; for `CCCSC1=C(C#N)C(c2ccccc2C)C(C(=O)OC)C(=O)N1` (centres undefined) it is -13.2%; for `O=C(CSc1cccc[n+]1[O-])c1ccc(Cl)cc1` it is 1.65%. Same read-out and setting: the figure for `COc1cccc(NC(=O)CN(C)CC(=O)Nc2ccc3c(c2)CCC3)c1` is -7.54%. Same read-out and setting: the figure for `CCc1nnc(NC(=O)CSc2nnnn2-c2cccc(C(C)=O)c2)s1` is 0.744%; for `Cc1ccc(Oc2cc(NC(=O)CCCn3nc(C)c([N+](=O)[O-])c3C)cc([N+](=O)[O-])c2)cc1` it is -9.52%. With `CC1CN/C(=C\C(=O)c2ccc(Br)cc2)C(=O)N1` (centres undefined), the “activity, negative = inhibition” value is 13.4%.
